This is a sample that favours compounds with a hit; in the whole collection about 3.7% have one here.
TGFb inhibitor = inhibitors of TGF-b signaling. HepG2 CAGA-GFP TGF-b/SMAD3 reporter, GFP fluorescence, 18 h; TGF-beta stimulated, 500 pg/mL final. Potency, µM (highest dose often 46.1 µM), for the others: at the highest dose activity, negative = inhibition, actives largely listed as inhibitors. actives 1.2% (n = 410,000); also: % is scaled to controls: 0 for no effect and ±100 for the full control effect; nearly all actives have a fitted effect of over 65% in size
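Read-out: total well GFP (ex488/em500-530) summed from mean per-cell fluorescence. Cells: HEPG2 CAGA-GFP, 1% FBS DMEM, 18 h at 37 degrees C with 500 pg/mL final TGF-beta. Unstimulated wells served as the full-inhibition control; stimulated DMSO wells = 0%.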
ATXN viability = cell viability loss in ATXN counter-screen. Potency, µM (highest dose often 56.7 µM), actives largely listed as cytotoxic. AID 651635. actives 0.49% (n = 400,000). S2 cells (HEK-293 line with an ATXN2-luciferase reporter) viability, CellTiter-Fluor protease fluorescence, 24 h; also: nearly all actives have a fitted effect of over 40% in size
ATXN2 expr inh = ATXN2 expression inhibition | HEK-293 ATXN2-luciferase reporter, luminescence, 24 h | Potency, µM (series often up to 57 µM), inactives show at the highest dose activity change, negative = inhibition, usual class: inhibitors | actives 0.72% (n = 360,000) | AID 1745845; also: % is scaled to controls: 0 for no effect and ±100 for the full control effect; nearly all actives have a fitted effect of over 55% in size
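ATXN2-luciferase reporter cells (luciferase flanked by upstream and downstream ATXN2 gene portions) were treated 24 h at 37 °C with compounds at up to 57 uM. SteadyGlo luminescence gave expression; GF-AFC fluorescence gave viability.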
GLP-1R inv ag = inverse agonists of human GLP-1 receptor | Potency, µM (highest dose often 38.3 µM), for inactives: at the highest dose activity change, negative = inhibition, most hits filed as inhibitors | AID 624417 | HEK293 GLP-1R CRE-luciferase, luminescence, 24 h; GLP-1R form is constitutively active | P43220 | actives 1.6% (n = 410,000); also: % is scaled to controls: 0 for no effect and ±100 for the full control effect; nearly all actives have a fitted effect of over 55% in size
Target sequence (P43220 whole entry, looked up): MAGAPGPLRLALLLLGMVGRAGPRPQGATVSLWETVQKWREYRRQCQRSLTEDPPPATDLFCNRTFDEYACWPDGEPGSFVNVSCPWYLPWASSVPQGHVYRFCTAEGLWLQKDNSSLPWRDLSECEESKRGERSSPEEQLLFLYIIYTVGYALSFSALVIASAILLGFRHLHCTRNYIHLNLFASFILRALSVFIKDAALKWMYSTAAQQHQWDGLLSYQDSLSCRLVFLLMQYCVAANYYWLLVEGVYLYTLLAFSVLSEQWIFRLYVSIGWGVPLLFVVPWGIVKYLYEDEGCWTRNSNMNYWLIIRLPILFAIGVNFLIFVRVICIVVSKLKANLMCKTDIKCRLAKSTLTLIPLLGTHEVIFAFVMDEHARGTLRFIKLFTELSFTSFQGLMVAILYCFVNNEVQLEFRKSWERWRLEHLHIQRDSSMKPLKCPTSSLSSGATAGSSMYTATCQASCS
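Stable HEK293 clone (constitutively active GLP-1R + cAMP-response luciferase); 200 cells/uL plated, 12 h pre-culture, compound 24 hr, 37 deg C/5% CO2; detection reagent 12 min RT; luminescence.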
HepG2 tox = HepG2 cytotoxicity, counter-screen for TGF-b inhibitors; Potency, µM (doses to about 46.1 µM), for inactives: top-dose activity change, negative = cytotoxicity, usual class: cytotoxic; HepG2 CAGA-GFP viability, ATP luminescence, 18 h; actives 0.76% (n = 410,000); AID 588856
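CellTiter-Glo luminescence gave cytotoxicity after 18 hours at 37 degrees C. The cells were HepG2 CAGA-GFP in 1% FBS DMEM, stimulated with 500 pg/mL TGF-beta after compound addition. %Activity was normalised to no-cell wells (complete cell-killing) and DMSO (no toxicity), and curves were fitted and classified.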
GLP-1R agonist = GLP-1 receptor (human) agonism; P43220; HEK293 GLP-1R CRE-luciferase, luminescence, 4-6 h; cells express a hypersensitive GLP-1R form; Potency, µM (doses to about 45.6 µM), without a hit: at the top dose activation, actives largely listed as activators; actives 0.007% (n = 380,000); also: % of control where 0% means no effect
* hit, by the source's call; i = inactive; ? = inconclusive; nt = no result shown. Calls follow the shape of the dose curve; as a rule, active = well fitted curve in the direction sought with a large enough effect; inconclusive = small, poorly fitted or top-dose-only effect, or another doubt; inactive = no such curve, though single readings can be large; an effect the other way counts as inactive or inconclusive. Potency is read from the fitted curve at half-maximal effect.

SMILES | TGFb inhibitor | ATXN viability | ATXN2 expr inh | GLP-1R inv ag | HepG2 tox | GLP-1R agonist
NCC[C@H](O)C(=O)N[C@H]1C[C@@H](N)[C@@H](O[C@H]2O[C@@H](CN)[C@@H](O)[C@@H](O)[C@@H]2O)[C@@H](O)[C@@H]1O[C@H]1O[C@@H](CO)[C@@H](O)[C@@H](N)[C@@H]1O | nt | i | nt | nt | nt | nt
CCSc1cc(N2CCCC2)nc(-c2ccc(C)cc2)n1 | 15% | i | 6% | 18% | 19% | 0%
CCC[C@@H](CN[C@@H](CNC)C(C)C)NCCCCc1ccccc1 | ? | ? | ? | -26% | 16µM* | 0%
O=C(C[N+]1(CCO)CCOCC1)c1cccs1 | -1% | nt | nt | nt | -1% | nt
O=C(NNC(=S)Nc1cccc(C(F)(F)F)c1)c1ccc(Cl)cc1Cl | ? | i | -23% | -26% | -57% | -15%
COc1ccc(CN2C(=O)CSCC2=O)cc1OC | -3% | i | nt | 5% | 1% | -6%
CC(=O)NC(c1cc(Cl)c2cccnc2c1O)C(C)C (stereo not given) | 6.3µM* | 5µM* | 5.6µM* | nt | -27% | 16%
OCCN1CCN(CC/C=C2/c3ccccc3CSc3ccccc32)CC1 | ? | i | nt | 8.9µM* | -60% | 4%
O=C1C(=C(c2ccccc2)c2ccccc2)Nc2ccccc21 | -27% | ? | -12% | 3.2µM* | 3% | 1%
CC(=O)Nc1cc(-c2ccccc2)nn1Cc1cccc(Cl)c1 | -22% | i | -16% | ? | -22% | nt
Cc1cccc(OCC(=O)Nc2ccc3c(c2)OCO3)c1C | 3% | i | 9% | -23% | -9% | 8%
CCOc1cc(/C=C2\SC(=S)N(NS(=O)(=O)c3ccccc3)C2=O)ccc1O | 3% | 11µM* | nt | -21% | -23% | -5%
CCCCOc1ccc(C(=O)OC2CC(C)N(C)CC2C)cc1 (stereo not given) | 12% | i | -6% | 3.5µM* | -37% | 16%
Cc1ccc(Cl)cc1N1CCN(C(=O)c2cnn(C(C)(C)C)c2C2CCN(C(=O)OC(C)(C)C)CC2)CC1 | -20% | nt | nt | 5% | -26% | nt
CC[N+]1(CC(=O)c2ccc(Br)cc2)CCCCC1 | -5% | nt | nt | nt | -20% | nt
Cc1ncc2c(c1CNC(=O)c1cncs1)CCN(C(=O)c1cccc(-c3cccc(F)c3)c1)C2 | nt | i | nt | nt | nt | nt
O=C1CCCc2ccccc2N1Cc1ccccc1Cl | ? | i | -18% | ? | -37% | 53%
C#CC1(O)CC[C@H]2[C@@H]3CCC4=CCCC[C@@H]4[C@H]3CC[C@@]21C (stereo not given in full) | nt | i | -20% | nt | nt | nt
CCC1(C2CCN(C(=O)c3ccccc3C(C)=O)CC2)NC(=O)N(CCc2scnc2C)C1=O (stereo not given) | nt | i | nt | nt | nt | nt
COc1cc2c(NC3CCN(C)CC3)nc(N3CCCCC3)nc2cc1OCCCN(C)C | 10µM* | nt | nt | nt | -78% | nt
CCOC(=O)N1CCN(S(=O)(=O)c2ccc(C(=O)NNc3nc4c(C)cccc4s3)cc2)CC1 | ? | i | ? | ? | -31% | -2%
CCC1CN(C(=O)N2CCC(C(=O)NCCCc3ccccc3)CC2)c2ccccc2O1 (stereo not given) | -17% | nt | nt | 7% | 0% | nt
O=C(CCN1C(=O)/C(=C/c2ccccc2)SC1=S)NCCc1ccc(O)cc1 | ? | i | -3% | 5µM* | -36% | -5%
FC(F)(F)c1cccc(N2CCN(Cc3nnc(-c4ccc5c(c4)OCO5)o3)CC2)c1 | -27% | ? | ? | ? | -25% | nt
Cc1ccccc1Nc1nc(N)c2ccccc2n1 | -9% | i | -2% | ? | 11µM* | -2%
SMILES | TGFb inhibitor | ATXN viability | ATXN2 expr inh | GLP-1R inv ag | HepG2 tox | GLP-1R agonist
COc1ccc(-n2ccnc(NCc3ccc(C)cc3)c2=O)cc1OC | -5% | i | -12% | 1% | -4% | nt
O=C(C1CCCCC1)N(Cc1cccnc1)c1nc2c(F)cc(F)cc2s1 | 22µM* | nt | nt | ? | -36% | nt
NC(=S)n1[nH]c(-c2ccc([N+](=O)[O-])cc2)c(N=Nc2ccccc2[N+](=O)[O-])c1=O | -12% | i | ? | 13% | -1% | -6%
COc1cccc(NC(=O)C2(C)CCN2CCc2ccccc2)c1 (stereo not given) | 0% | ? | 1% | 11µM* | -9% | 5%
O=C(NCC(c1cccs1)N1CCc2ccccc21)c1ccccc1 (stereo not given) | -28% | i | 3% | 7.1µM* | -24% | -2%
CN(CC(=O)Nc1cccc(Cl)c1)S(=O)(=O)/C=C/c1ccccc1 | -12% | i | nt | 10µM* | -18% | 15%
Oc1cccc(C2c3[nH]c4ccccc4c3CCN2Cc2ccc3c(c2)CCO3)c1 (stereo not given) | ? | i | -32% | 2.8µM* | -52% | 11%
N#Cc1ccc2c(=O)n(-c3ccccc3)sc2c1 | -34% | 10µM* | -35% | 9% | -57% | 4%
CCOC(=O)CC(NS(=O)(=O)c1ccc2[nH]c3c(c2c1)CCCC3)c1ccccc1Cl (stereo not given) | 20µM* | nt | nt | ? | -48% | nt
O=c1c2ccccc2ncn1-c1ccc(Cl)cc1[N+](=O)[O-] | 3% | i | ? | ? | 4% | 4%
Cc1ccccc1N1CCN(C(=O)c2cc(-c3ccccc3)nc3c2cnn3C(C)C)CC1 | -3% | ? | nt | 5% | -1% | -3%
Cc1ccc(-n2c(-c3ccc(Br)cc3)c[n+]3c2CCc2ccc4cccnc4c2-3)cc1 | 3.2µM* | 14µM* | 5µM* | ? | 8.9µM* | -12%
COc1ccc(-c2ccc(C(C)=O)cc2)cc1C1C2C=CCCC2(C)C(=O)N1Cc1ccccc1 (stereo not given) | -33% | nt | nt | nt | -3% | nt
COc1ccc(Cl)cc1NC(=O)CN(C)CC(=O)Nc1c(C)n(C)n(-c2ccccc2)c1=O | 8% | i | -23% | 10µM* | -1% | 0%
CCN(Cc1ccc(OC)c(F)c1)C(=O)CCl | -7% | ? | -4% | 3.2µM* | -59% | 0%
C1=Nc2ccccc2/C1=C/c1ccccc1 | -9% | nt | nt | nt | -14% | nt
Cc1ccc(-c2nnc(Sc3nc4ccccc4o3)c3ccccc23)cc1 | ? | ? | ? | -20% | -20% | 0%
CN(C)C1CCC(CC2CCc3ccccc32)CC1 (stereo not given) | -20% | nt | nt | nt | 12% | nt
C=C(c1nc2ccccc2s1)C1Cc2cccc3c2N(CCC3)C1 (stereo not given) | 4µM* | nt | nt | nt | 7.1µM* | nt
CO[C@H]1CC[C@@]2(C)[C@@H](CC[C@@H]3[C@@H]2CC[C@@]2(C)[C@H]3C[C@H](C(=O)O)O[C@]23CCCO3)C1 | 2% | i | -5% | 8% | 16µM* | 2%
CC[C@@]1(c2ccccc2OC)C(=O)N(C(=O)OC)N1C(=O)OC | ? | i | 13% | 2% | -9% | -6%
Cc1c(C#N)c(NC(=O)CCl)n(Cc2cccs2)c1C | 13µM* | nt | ? | 5.6µM* | -81% | -1%

Bioassay records from PubChem.
